Assay [1] deals with Sphingosine kinase 1 (Homo sapiens) (UniProt Q9NYA1). Particulars: at 1 µM.
In assay [2] the target is T1, Sphingosine kinase 2 (Homo sapiens) (UniProt Q9NRA0).
T1 sequence (whole entry): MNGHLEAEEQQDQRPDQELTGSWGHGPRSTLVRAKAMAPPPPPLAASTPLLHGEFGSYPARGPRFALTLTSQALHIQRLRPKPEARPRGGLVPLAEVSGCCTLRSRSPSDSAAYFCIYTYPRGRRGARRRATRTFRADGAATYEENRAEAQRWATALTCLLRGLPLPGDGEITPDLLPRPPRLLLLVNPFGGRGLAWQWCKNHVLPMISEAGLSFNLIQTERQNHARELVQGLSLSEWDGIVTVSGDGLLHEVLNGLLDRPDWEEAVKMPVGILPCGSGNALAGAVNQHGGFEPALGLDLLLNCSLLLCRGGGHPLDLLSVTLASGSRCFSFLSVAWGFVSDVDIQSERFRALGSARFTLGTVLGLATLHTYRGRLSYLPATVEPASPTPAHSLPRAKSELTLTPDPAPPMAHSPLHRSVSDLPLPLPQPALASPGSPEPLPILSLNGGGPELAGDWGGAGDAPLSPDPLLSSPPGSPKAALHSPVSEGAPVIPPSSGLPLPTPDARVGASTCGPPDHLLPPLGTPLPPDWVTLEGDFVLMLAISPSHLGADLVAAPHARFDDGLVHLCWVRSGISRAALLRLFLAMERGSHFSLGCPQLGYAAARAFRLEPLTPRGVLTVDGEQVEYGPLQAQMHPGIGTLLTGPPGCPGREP
Particulars: at 0.1 µM.

Assay [3] addresses T1, Sphingosine kinase 2 (Homo sapiens). Particulars: at 1 µM.
Assay [4] deals with Casein kinase II subunit alpha (Homo sapiens) (UniProt P68400). Particulars: at 0.1 µM.
Casein kinase II subunit alpha (Homo sapiens), sequence (P68400 whole entry, looked up): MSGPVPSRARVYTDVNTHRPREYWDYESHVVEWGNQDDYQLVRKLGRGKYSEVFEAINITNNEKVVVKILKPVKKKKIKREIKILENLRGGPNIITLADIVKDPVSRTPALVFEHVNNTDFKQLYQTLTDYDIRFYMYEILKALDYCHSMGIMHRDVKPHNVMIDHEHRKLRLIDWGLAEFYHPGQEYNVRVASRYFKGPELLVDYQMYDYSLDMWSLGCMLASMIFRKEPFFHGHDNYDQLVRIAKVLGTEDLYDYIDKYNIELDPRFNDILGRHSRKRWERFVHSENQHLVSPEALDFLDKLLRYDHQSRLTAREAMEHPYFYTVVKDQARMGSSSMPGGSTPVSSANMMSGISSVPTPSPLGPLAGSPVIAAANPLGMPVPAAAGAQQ
Assay [5] has the same target. Particulars: at 1 µM.
In assay [6] the target is T2, Inhibitor of nuclear factor kappa-B kinase subunit alpha (Homo sapiens) (UniProt O15111).
T2 sequence (whole entry): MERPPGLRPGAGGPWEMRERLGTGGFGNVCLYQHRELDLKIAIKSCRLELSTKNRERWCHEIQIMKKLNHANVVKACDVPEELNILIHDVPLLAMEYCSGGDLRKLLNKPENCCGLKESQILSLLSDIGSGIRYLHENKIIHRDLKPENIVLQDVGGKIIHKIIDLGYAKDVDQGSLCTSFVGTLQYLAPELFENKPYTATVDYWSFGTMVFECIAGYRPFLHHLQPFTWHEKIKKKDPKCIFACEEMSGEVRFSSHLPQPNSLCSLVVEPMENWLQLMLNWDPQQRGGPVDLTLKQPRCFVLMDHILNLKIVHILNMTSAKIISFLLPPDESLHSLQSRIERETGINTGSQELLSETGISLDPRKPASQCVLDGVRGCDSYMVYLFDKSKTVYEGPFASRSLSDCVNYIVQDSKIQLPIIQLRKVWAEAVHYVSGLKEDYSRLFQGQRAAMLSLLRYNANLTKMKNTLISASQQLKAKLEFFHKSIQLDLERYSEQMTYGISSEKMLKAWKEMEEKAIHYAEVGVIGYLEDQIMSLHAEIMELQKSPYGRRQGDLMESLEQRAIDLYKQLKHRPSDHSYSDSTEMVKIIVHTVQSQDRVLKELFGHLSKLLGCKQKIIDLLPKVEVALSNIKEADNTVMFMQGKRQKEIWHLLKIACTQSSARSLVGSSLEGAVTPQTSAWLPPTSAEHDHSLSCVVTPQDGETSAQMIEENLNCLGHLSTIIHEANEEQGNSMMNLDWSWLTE
Particulars: at 0.1 µM.

The target of assay [7] is T2, Inhibitor of nuclear factor kappa-B kinase subunit alpha (Homo sapiens). Particulars: at 1 µM.
The target in assay [8] is T3, Inhibitor of nuclear factor kappa-B kinase subunit beta (Homo sapiens) (UniProt O14920).
T3 sequence (whole entry): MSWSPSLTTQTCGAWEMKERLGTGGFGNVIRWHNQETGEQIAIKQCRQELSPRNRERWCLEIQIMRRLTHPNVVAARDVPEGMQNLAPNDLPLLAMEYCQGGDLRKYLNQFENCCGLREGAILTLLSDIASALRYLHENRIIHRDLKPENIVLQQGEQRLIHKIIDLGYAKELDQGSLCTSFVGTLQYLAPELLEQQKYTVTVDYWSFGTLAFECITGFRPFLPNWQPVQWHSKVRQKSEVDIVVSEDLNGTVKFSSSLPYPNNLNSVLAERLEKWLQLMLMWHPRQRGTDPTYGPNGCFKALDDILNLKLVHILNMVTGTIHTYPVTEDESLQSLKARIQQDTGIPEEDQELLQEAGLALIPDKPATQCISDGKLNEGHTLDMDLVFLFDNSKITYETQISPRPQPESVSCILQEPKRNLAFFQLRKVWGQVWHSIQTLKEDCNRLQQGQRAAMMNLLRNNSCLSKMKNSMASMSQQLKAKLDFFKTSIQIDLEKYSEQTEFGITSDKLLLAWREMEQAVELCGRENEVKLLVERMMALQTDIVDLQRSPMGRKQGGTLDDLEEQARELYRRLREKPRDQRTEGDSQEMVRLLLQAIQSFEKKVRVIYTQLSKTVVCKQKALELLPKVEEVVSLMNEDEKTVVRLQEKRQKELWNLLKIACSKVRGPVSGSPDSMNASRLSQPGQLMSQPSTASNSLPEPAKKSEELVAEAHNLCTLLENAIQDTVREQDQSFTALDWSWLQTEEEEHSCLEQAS
Particulars: at 0.1 µM.

Assay [9] deals with T3, Inhibitor of nuclear factor kappa-B kinase subunit beta (Homo sapiens). Particulars: at 1 µM.
The target of assay [10] is T4, Inhibitor of nuclear factor kappa-B kinase subunit epsilon (Homo sapiens) (UniProt Q14164).
T4 sequence (whole entry): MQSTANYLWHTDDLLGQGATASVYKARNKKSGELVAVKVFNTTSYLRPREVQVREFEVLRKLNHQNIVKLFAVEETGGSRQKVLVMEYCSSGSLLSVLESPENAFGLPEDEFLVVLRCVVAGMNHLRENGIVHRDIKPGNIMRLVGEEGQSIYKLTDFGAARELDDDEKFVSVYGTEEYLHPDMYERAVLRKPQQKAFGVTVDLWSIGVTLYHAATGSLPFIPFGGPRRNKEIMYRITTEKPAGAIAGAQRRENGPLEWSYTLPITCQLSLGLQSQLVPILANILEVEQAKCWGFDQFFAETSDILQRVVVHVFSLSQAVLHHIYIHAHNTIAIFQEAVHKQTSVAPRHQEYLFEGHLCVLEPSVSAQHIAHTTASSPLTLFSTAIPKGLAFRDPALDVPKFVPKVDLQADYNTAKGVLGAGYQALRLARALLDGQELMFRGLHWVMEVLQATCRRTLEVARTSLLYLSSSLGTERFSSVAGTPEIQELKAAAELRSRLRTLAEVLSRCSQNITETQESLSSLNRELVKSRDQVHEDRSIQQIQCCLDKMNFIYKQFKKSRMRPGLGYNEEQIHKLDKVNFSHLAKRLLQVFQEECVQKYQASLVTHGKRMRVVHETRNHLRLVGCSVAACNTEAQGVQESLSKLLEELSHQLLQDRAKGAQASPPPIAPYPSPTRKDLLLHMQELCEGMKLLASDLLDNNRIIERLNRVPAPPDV
Particulars: at 0.1 µM.

The target in assay [11] is T4, Inhibitor of nuclear factor kappa-B kinase subunit epsilon (Homo sapiens). Particulars: at 1 µM.
The target in assay [12] is T5, Serine/threonine-protein kinase Nek1 (Homo sapiens) (UniProt Q96PY6).
T5 sequence (whole entry): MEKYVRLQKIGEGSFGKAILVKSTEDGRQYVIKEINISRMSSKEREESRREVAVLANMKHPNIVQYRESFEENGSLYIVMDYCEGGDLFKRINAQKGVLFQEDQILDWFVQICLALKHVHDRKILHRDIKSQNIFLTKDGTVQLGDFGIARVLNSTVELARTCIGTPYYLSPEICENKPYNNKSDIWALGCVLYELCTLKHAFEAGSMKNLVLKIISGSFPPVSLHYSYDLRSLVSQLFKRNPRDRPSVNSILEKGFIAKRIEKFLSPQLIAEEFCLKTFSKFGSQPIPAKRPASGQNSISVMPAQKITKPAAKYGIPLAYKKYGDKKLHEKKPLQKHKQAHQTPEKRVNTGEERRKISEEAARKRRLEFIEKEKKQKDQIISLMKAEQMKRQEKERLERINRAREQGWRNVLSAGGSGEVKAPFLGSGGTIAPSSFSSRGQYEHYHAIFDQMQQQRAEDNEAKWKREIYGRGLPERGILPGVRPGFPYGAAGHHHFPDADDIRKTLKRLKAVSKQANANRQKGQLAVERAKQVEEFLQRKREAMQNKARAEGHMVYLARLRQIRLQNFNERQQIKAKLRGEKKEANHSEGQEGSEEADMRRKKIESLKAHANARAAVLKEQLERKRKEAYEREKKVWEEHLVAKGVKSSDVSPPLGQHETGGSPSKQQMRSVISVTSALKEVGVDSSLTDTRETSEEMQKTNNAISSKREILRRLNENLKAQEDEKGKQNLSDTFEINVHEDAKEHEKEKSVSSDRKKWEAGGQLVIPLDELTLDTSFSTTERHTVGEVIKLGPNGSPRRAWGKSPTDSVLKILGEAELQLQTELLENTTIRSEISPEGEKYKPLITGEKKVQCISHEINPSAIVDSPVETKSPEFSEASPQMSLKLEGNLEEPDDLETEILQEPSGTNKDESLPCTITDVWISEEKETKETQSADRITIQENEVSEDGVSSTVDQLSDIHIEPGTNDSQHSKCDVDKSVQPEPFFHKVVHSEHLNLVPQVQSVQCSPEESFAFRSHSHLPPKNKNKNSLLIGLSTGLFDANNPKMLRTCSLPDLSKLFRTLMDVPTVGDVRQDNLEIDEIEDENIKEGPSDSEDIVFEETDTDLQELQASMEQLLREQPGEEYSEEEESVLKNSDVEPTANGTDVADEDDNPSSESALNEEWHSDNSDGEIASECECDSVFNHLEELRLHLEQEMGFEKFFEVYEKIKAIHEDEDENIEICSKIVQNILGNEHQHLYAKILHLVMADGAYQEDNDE
Particulars: at 0.1 µM.

Assay [13] has as its target T5, Serine/threonine-protein kinase Nek1 (Homo sapiens). Particulars: at 1 µM.
The target of assay [14] is T6, Serine/threonine-protein kinase Nek2 (Homo sapiens) (UniProt P51955).
T6 sequence (whole entry): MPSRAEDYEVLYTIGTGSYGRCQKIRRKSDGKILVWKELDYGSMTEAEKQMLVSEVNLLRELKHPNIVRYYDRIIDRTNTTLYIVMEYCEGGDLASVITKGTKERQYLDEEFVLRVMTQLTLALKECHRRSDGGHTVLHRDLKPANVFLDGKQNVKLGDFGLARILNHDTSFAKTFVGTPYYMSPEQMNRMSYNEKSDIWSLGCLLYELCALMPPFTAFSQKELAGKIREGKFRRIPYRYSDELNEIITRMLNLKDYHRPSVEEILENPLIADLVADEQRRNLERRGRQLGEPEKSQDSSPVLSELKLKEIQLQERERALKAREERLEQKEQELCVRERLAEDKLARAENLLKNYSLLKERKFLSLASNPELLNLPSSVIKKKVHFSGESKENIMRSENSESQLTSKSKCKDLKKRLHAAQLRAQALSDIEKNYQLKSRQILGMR
Particulars: at 0.1 µM.

The target of assay [15] is T6, Serine/threonine-protein kinase Nek2 (Homo sapiens). Particulars: at 1 µM.
The target of assay [16] is Serine/threonine-protein kinase Nek6 (Homo sapiens) (UniProt Q9HC98). Particulars: at 0.1 µM.
Serine/threonine-protein kinase Nek6 (Homo sapiens), sequence (Q9HC98 whole entry): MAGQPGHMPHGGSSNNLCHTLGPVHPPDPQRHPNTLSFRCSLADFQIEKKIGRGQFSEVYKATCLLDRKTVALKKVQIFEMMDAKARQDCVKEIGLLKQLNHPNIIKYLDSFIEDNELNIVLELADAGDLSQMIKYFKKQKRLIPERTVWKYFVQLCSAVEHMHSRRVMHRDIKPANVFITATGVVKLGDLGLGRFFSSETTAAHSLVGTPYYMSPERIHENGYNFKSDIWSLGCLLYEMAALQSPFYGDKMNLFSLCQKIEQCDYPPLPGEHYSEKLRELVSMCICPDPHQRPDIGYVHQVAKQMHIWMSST
The target is the same in assay [17]. Particulars: at 1 µM.
Assay [18] deals with Serine/threonine-protein kinase Nek7 (Homo sapiens) (UniProt Q8TDX7). Particulars: at 0.1 µM.
Serine/threonine-protein kinase Nek7 (Homo sapiens), sequence (Q8TDX7 whole entry, looked up): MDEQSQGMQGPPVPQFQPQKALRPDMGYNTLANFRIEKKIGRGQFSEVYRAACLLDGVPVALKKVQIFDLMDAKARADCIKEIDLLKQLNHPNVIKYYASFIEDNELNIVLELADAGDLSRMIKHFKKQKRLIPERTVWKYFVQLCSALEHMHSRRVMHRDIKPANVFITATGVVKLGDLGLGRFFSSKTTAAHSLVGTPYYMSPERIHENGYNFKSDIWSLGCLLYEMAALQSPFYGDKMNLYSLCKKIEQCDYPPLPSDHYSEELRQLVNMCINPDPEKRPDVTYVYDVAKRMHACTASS
For assay [19] the target is unchanged. Particulars: at 1 µM.
For assay [20], the target named is T7, Serine/threonine-protein kinase Nek9 (Homo sapiens) (UniProt Q8TD19).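 Note: reported value is the mean percent inhibition of NEK9.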
T7 sequence (whole entry): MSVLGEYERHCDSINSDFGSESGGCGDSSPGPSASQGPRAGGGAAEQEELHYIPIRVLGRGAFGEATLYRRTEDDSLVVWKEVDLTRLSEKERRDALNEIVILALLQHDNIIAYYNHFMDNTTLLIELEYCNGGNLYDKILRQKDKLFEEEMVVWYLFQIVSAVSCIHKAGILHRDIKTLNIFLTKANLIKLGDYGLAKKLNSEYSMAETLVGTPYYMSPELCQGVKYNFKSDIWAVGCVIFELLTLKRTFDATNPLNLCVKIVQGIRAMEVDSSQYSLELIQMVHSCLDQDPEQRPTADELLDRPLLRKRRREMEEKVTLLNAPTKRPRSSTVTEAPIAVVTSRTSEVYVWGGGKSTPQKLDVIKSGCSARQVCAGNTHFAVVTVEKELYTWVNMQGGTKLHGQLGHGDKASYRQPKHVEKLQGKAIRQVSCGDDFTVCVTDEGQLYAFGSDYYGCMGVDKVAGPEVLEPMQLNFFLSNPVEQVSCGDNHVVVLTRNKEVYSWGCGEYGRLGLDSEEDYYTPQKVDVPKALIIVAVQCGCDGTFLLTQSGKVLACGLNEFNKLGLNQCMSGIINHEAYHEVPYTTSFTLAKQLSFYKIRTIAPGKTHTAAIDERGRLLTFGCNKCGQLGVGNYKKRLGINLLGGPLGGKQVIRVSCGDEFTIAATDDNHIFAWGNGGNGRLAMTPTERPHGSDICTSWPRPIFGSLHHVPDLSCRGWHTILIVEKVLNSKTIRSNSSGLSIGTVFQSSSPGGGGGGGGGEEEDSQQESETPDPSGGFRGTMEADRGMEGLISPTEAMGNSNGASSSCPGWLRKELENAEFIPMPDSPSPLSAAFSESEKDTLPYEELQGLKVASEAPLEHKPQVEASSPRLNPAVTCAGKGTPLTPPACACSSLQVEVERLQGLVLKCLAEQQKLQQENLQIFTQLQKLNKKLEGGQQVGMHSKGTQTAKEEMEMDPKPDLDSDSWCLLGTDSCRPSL
Particulars: at 0.1 µM.

The structures appear in SMILES notation.

One compound from ChEMBL document CHEMBL1961873, “Compounds: GSK PKIS; Assays: Nanosyn kinase panel” (2012) can be followed below.

As usually defined, the inhibition is the change of the read-out against control, counted positive when it falls.

Sphingosine kinase 1 (Homo sapiens), sequence (Q9NYA1 whole entry): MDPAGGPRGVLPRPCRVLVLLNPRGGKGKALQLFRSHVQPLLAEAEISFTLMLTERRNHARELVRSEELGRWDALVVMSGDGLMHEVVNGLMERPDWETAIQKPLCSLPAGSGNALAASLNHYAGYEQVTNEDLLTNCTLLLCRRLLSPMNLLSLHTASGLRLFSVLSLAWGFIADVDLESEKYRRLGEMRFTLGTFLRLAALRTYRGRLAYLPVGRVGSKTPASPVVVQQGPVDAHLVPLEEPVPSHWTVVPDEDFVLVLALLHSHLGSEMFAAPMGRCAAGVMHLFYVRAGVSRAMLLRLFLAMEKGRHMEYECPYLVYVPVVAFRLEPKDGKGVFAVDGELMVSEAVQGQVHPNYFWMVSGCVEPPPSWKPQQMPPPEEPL

For `NS(=O)(=O)c1ccc(N/N=C2\C(=O)Nc3ccc(-c4cnco4)cc32)cc1`, the inhibition in [1] was 1.01%; in assay [2], 1.12%; in assay [3], -1.25%; in assay [4], 5.69%; in assay [5] it was 15.2%; in assay [6], 1.42%. In addition, the inhibition is 35.1% in [7]; 2.62% in [8]; 10.4% in assay [9]; 5.68% in assay [10]; 26.5% in assay [11]; 0.9% in assay [12]. The inhibition was -0.1% in [13]; 2.64% in assay [14]; 1.79% in [15]; 1.55% in assay [16]; 1.55% in [17]; 2.6% in assay [18]. The inhibition in [19] was 8.73%; in assay [20] it was 2.34%.
